Test results: PubChem BioAssay (NCATS)
Records with an inconclusive call do not appear. Activity calls are given as the source filed them. Calls follow the shape of the dose curve; as a rule, active = well fitted curve in the direction sought with a large enough effect; inconclusive = small, poorly fitted or top-dose-only effect, or another doubt; inactive = no such curve, though single readings can be large; an effect the other way counts as inactive or inconclusive.

test system: not listed separately; assay: Inducers of the Endoplasmic Reticulum Stress Response (ERSR) in human glioma: Validation (AID 504836); settings: human glioma cells, ER stress response reporter; series mostly up to 38.3 µM; activation: at the top concentration; also: 0% is about no effect
Procedure, shortened: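 Stably transfected U87-MG glioma cells carrying a GRP78-based luciferase sensor; 16 h compound incubation. Luminescence end-point read 10 min after Bright-Glo addition at room temperature.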

| Compound | activation | outcome |
| --- | --- | --- |
| CN1CCC(=C2c3ccccc3C=Cc3ccccc32)CC1 | 2.52% (inactive) | – |
| O=C1Cc2cc(CCN3CCN(c4nsc5ccccc45)CC3)c(Cl)cc2N1 | -11.7% (inactive) | – |
| N[C@@H]1CONC1=O | 0.346% (inactive) | – |
| Cc1ccccc1C(OCCN(C)C)c1ccccc1 (centres undefined) | 0.754% (inactive) | – |
| O=C(NCCN1CCOCC1)c1ccc(Cl)cc1 | -0.719% (inactive) | – |
| CCC1C(=O)OCC1Cc1cncn1C (centres undefined) | – | inactive |
| O=c1n(CCCN2CCN(c3cccc(Cl)c3)CC2)nc2ccccn12 | 0.597% (inactive) | – |
| CN(C)CCCN1c2ccccc2Sc2ccc(Cl)cc21 | 2.13% (inactive) | – |
| CCOC(=O)N1CCC(=C2c3ccc(Cl)cc3CCc3cccnc32)CC1 | -0.678% (inactive) | – |
| CCOC(=O)C1=C(C)NC(C)=C(C(=O)OC)C1c1cccc(Cl)c1Cl (centres undefined) | 0.412% (inactive) | – |
| CN(C)CC[C@@H](c1ccc(Br)cc1)c1ccccn1 | -4% (inactive) | – |
| Clc1ccc(C(c2ccccc2Cl)C(Cl)Cl)cc1 (centres undefined) | 0.737% (inactive) | – |
| CCN(CC)CCNC(=O)c1cc(Cl)c(N)cc1OC | -1.16% (inactive) | – |

target: Ubiquitin carboxyl-terminal hydrolase 1 (Homo sapiens) (UniProt O94782); assay: Inhibitors of USP1/UAF1: Pilot qHTS (AID 504865); settings: purified USP1/UAF1, Ub-rhodamine cleavage fluorescence; series mostly up to 114 µM; activity change, negative = inhibition: at the top concentration;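 also: rhodamine fluorescence freed from ubiquitin-rhodamine substrate followed over time; top concentration of the series differs between compounds; % is scaled to controls: 0 for no effect and ±100 for the full control effect; nearly all actives have a fitted effect of over 35% in size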
Procedure, shortened: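 Deubiquitinase activity followed as kinetic rhodamine fluorescence release from 150 nM Ub-Rho. 1 nM USP1/UAF1 with compound, after 15 min room-temperature preincubation, in HEPES pH 7.8 buffer containing TCEP, EDTA, BSA and Tween-20.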

Ubiquitin carboxyl-terminal hydrolase 1 (Homo sapiens), sequence (O94782 whole entry, looked up): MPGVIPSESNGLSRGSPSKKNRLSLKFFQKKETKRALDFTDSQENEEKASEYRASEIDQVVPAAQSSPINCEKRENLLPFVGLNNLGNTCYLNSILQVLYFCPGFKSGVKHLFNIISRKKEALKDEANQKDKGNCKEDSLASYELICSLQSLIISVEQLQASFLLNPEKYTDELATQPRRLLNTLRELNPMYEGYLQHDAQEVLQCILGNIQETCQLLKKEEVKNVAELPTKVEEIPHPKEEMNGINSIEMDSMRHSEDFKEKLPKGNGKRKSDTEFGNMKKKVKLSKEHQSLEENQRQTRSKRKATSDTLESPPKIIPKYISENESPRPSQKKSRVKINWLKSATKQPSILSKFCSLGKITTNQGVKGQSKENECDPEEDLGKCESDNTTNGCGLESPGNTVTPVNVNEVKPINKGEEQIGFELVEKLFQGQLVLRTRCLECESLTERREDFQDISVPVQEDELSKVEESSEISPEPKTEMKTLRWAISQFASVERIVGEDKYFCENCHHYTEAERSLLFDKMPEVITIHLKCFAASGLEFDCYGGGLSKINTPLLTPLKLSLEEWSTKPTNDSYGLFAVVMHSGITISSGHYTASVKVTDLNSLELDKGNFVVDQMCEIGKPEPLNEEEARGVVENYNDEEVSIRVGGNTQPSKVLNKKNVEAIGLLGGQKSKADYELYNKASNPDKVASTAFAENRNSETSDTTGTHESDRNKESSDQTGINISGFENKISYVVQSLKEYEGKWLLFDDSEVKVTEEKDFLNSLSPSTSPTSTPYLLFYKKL

| Compound | activity change, negative = inhibition | Potency |
| --- | --- | --- |
| COC1(CS(=O)c2ccccc2)CCN(CCc2c[nH]c3ccc(F)cc23)CC1 (centres undefined) | -4.22% (inactive) | – |
| CN(C)CCN(C)CCc1ccc(Cl)c(Cl)c1 | -7.21% (inactive) | – |
| CS(=O)c1ccc(-c2nc(-c3ccc(F)cc3)c(-c3ccncc3)[nH]2)cc1 (centres undefined) | -11.7% (inactive) | – |
| COc1cc([C@@H]2c3cc4c(cc3[C@H](O)[C@H]3COC(=O)[C@H]23)OCO4)cc(OC)c1OC | – | inactive |
| C[C@]12CC[C@@H]3c4ccc(O)cc4C[C@@H](CCCCCCCCCS(=O)CCCC(F)(F)C(F)(F)F)[C@H]3[C@@H]1CC[C@@H]2O (some centres undefined) | -13.8% (inactive) | – |
| O=C(O)c1ccc2[nH]cc(CCCCN3CC=C(c4ccccc4)CC3)c2c1 | -2.5% (inactive) | – |
| C#CCN(C)[C@H](C)Cc1ccccc1 | -6.16% (inactive) | – |
| CCC1C(=O)OCC1Cc1cncn1C (centres undefined) | – | inactive |

target: DNA dC->dU-editing enzyme APOBEC-3G (Homo sapiens) (UniProt Q9HC16); assay: qHTS for inhibitors of Vif-A3G interactions: Validation (AID 588379); settings: Vif-A3G protein interaction assay; series mostly up to 46.1 µM; activity change, negative = inhibition: at the top concentration; also: 0% is about no effect
Procedure, shortened: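 Yellow fluorescence (Ex 488, Em 500-530) of Vif-coexpressing HeLa A3G-eYFP cells, scanned by Acumen cytometer, reports blocked A3G degradation. Cells plated at 700/well overnight at 37 deg C before compound addition, then a further overnight compound incubation at 37 deg C.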

DNA dC->dU-editing enzyme APOBEC-3G (Homo sapiens), sequence (Q9HC16 whole entry, looked up): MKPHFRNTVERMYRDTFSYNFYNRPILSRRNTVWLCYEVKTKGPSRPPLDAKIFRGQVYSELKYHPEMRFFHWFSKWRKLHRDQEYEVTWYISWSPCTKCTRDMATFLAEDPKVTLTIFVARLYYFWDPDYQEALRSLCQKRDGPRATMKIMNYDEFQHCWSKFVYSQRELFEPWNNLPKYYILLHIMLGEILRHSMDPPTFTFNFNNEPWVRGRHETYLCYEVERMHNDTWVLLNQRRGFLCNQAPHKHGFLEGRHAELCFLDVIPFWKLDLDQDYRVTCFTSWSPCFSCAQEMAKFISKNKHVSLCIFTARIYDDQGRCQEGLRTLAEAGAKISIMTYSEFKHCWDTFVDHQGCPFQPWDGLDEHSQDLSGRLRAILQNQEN

| Compound | activity change, negative = inhibition |
| --- | --- |
| COC1(CS(=O)c2ccccc2)CCN(CCc2c[nH]c3ccc(F)cc23)CC1 (centres undefined) | 1.42% (inactive) |
| CN(C)CCN(C)CCc1ccc(Cl)c(Cl)c1 | -0.327% (inactive) |
| C#CCN(C)[C@H](C)Cc1ccccc1 | 1.3% (inactive) |
